The results in this text go back to article PMC12864922, “TDP-43 directly inhibits mRNA accumulation in neurites through modulation of mRNA stability”.

Over roughly 9,900 sequences, “r (bound/input frequency ratio)” has its median near 0.7; the highest 2% begin near 6.5. Shown is part of a subset that was picked to be rich in the highest values.

B1: ENSMUSG00000029636.440|Wasf3 (ssRNA)
RNA: GGGAGUUCUACAGUCCGACGAUCGCUUCGAUAUCCGCAUGCUAUAGGUGGUGGAUGGUUGAGUGGGUGGAUUCAUGAUGGAUGGAUGGAUGGAUGGAUGGAUGGAUGGAUGGAUGAGUGGAUGGAUAAUAGGUUGAUGGGUGGAUAGGUAGAUGAGUGAAUAGAUAGAUAUAGAUCAGUGGGAGGAUUGGAAAGUAGGUGAAUGAAUGGAUGGCAGAUAGAUGGAUCAAUUACAGAUGGAUGGAUGCAUGGAAUAGAUAGGUGGAUGGGUGGUGGCUAGAAGGUGCCUGAGUCUGCACAUCACCUCUUGCGGUCGCACUAGUGUGGAAUUCUCGGGUGUCAAGG
B2: ENSMUSG00000029636.450|Wasf3 (ssRNA)
RNA: GGGAGUUCUACAGUCCGACGAUCGCUUCGAUAUCCGCAUGCUAGAUGGAUGGAUGAGUGGAUGGAUAAUAGGUUGAUGGGUGGAUAGGUAGAUGAGUGAAUAGAUAGAUAUAGAUCAGUGGGAGGAUUGGAAAGUAGGUGAAUGAAUGGAUGGCAGAUAGAUGGAUCAAUUACAGAUGGAUGGAUGCAUGGAAUAGAUAGGUGGAUGGGUGGUGGCUAGAAGGUGCCUGAGUCUGCACAUCACUGCACUGAGAAGGCAAAUGAGUACAUUAUACUAUUAGCACCAAACCCCAAGCUUCAGUAUCUCUUGCGGUCGCACUAGUGUGGAAUUCUCGGGUGUCAAGG
B3: ENSMUSG00000029636.449|Wasf3 (ssRNA)
RNA: GGGAGUUCUACAGUCCGACGAUCGCUUCGAUAUCCGCAUGCUAUGGAUGGAUGGAUGGAUGAGUGGAUGGAUAAUAGGUUGAUGGGUGGAUAGGUAGAUGAGUGAAUAGAUAGAUAUAGAUCAGUGGGAGGAUUGGAAAGUAGGUGAAUGAAUGGAUGGCAGAUAGAUGGAUCAAUUACAGAUGGAUGGAUGCAUGGAAUAGAUAGGUGGAUGGGUGGUGGCUAGAAGGUGCCUGAGUCUGCACAUCACUGCACUGAGAAGGCAAAUGAGUACAUUAUACUAUUAGCACCAAACCCCAAGCUUCUCUUGCGGUCGCACUAGUGUGGAAUUCUCGGGUGUCAAGG
B4: ENSMUSG00000029636.443|Wasf3 (ssRNA)
RNA: GGGAGUUCUACAGUCCGACGAUCGCUUCGAUAUCCGCAUGCUAGUGGGUGGAUUCAUGAUGGAUGGAUGGAUGGAUGGAUGGAUGGAUGGAUGGAUGAGUGGAUGGAUAAUAGGUUGAUGGGUGGAUAGGUAGAUGAGUGAAUAGAUAGAUAUAGAUCAGUGGGAGGAUUGGAAAGUAGGUGAAUGAAUGGAUGGCAGAUAGAUGGAUCAAUUACAGAUGGAUGGAUGCAUGGAAUAGAUAGGUGGAUGGGUGGUGGCUAGAAGGUGCCUGAGUCUGCACAUCACUGCACUGAGAAGGCAAAUCUCUUGCGGUCGCACUAGUGUGGAAUUCUCGGGUGUCAAGG
B5: ENSMUSG00000029636.439|Wasf3 (ssRNA)
RNA: GGGAGUUCUACAGUCCGACGAUCGCUUCGAUAUCCGCAUGCUAGGAUGAUAGGUGGUGGAUGGUUGAGUGGGUGGAUUCAUGAUGGAUGGAUGGAUGGAUGGAUGGAUGGAUGGAUGGAUGAGUGGAUGGAUAAUAGGUUGAUGGGUGGAUAGGUAGAUGAGUGAAUAGAUAGAUAUAGAUCAGUGGGAGGAUUGGAAAGUAGGUGAAUGAAUGGAUGGCAGAUAGAUGGAUCAAUUACAGAUGGAUGGAUGCAUGGAAUAGAUAGGUGGAUGGGUGGUGGCUAGAAGGUGCCUGAGUCUGCACUCUUGCGGUCGCACUAGUGUGGAAUUCUCGGGUGUCAAGG
B6: ENSMUSG00000029636.444|Wasf3 (ssRNA)
RNA: GGGAGUUCUACAGUCCGACGAUCGCUUCGAUAUCCGCAUGCUAGGAUUCAUGAUGGAUGGAUGGAUGGAUGGAUGGAUGGAUGGAUGGAUGAGUGGAUGGAUAAUAGGUUGAUGGGUGGAUAGGUAGAUGAGUGAAUAGAUAGAUAUAGAUCAGUGGGAGGAUUGGAAAGUAGGUGAAUGAAUGGAUGGCAGAUAGAUGGAUCAAUUACAGAUGGAUGGAUGCAUGGAAUAGAUAGGUGGAUGGGUGGUGGCUAGAAGGUGCCUGAGUCUGCACAUCACUGCACUGAGAAGGCAAAUGAGUACCUCUUGCGGUCGCACUAGUGUGGAAUUCUCGGGUGUCAAGG
B7: ENSMUSG00000029636.438|Wasf3 (ssRNA)
RNA: GGGAGUUCUACAGUCCGACGAUCGCUUCGAUAUCCGCAUGCUAGUGAAUGGAUGAUAGGUGGUGGAUGGUUGAGUGGGUGGAUUCAUGAUGGAUGGAUGGAUGGAUGGAUGGAUGGAUGGAUGGAUGAGUGGAUGGAUAAUAGGUUGAUGGGUGGAUAGGUAGAUGAGUGAAUAGAUAGAUAUAGAUCAGUGGGAGGAUUGGAAAGUAGGUGAAUGAAUGGAUGGCAGAUAGAUGGAUCAAUUACAGAUGGAUGGAUGCAUGGAAUAGAUAGGUGGAUGGGUGGUGGCUAGAAGGUGCCUGAGCUCUUGCGGUCGCACUAGUGUGGAAUUCUCGGGUGUCAAGG
B8: ENSMUSG00000029636.445|Wasf3 (ssRNA)
RNA: GGGAGUUCUACAGUCCGACGAUCGCUUCGAUAUCCGCAUGCUAAUGAUGGAUGGAUGGAUGGAUGGAUGGAUGGAUGGAUGGAUGAGUGGAUGGAUAAUAGGUUGAUGGGUGGAUAGGUAGAUGAGUGAAUAGAUAGAUAUAGAUCAGUGGGAGGAUUGGAAAGUAGGUGAAUGAAUGGAUGGCAGAUAGAUGGAUCAAUUACAGAUGGAUGGAUGCAUGGAAUAGAUAGGUGGAUGGGUGGUGGCUAGAAGGUGCCUGAGUCUGCACAUCACUGCACUGAGAAGGCAAAUGAGUACAUUAUACUCUUGCGGUCGCACUAGUGUGGAAUUCUCGGGUGUCAAGG
B9: ENSMUSG00000029636.441|Wasf3 (ssRNA)
RNA: GGGAGUUCUACAGUCCGACGAUCGCUUCGAUAUCCGCAUGCUAGUGGAUGGUUGAGUGGGUGGAUUCAUGAUGGAUGGAUGGAUGGAUGGAUGGAUGGAUGGAUGGAUGAGUGGAUGGAUAAUAGGUUGAUGGGUGGAUAGGUAGAUGAGUGAAUAGAUAGAUAUAGAUCAGUGGGAGGAUUGGAAAGUAGGUGAAUGAAUGGAUGGCAGAUAGAUGGAUCAAUUACAGAUGGAUGGAUGCAUGGAAUAGAUAGGUGGAUGGGUGGUGGCUAGAAGGUGCCUGAGUCUGCACAUCACUGCACUCUCUUGCGGUCGCACUAGUGUGGAAUUCUCGGGUGUCAAGG
B10: ENSMUSG00000029636.446|Wasf3 (ssRNA)
RNA: GGGAGUUCUACAGUCCGACGAUCGCUUCGAUAUCCGCAUGCUAGAUGGAUGGAUGGAUGGAUGGAUGGAUGGAUGGAUGAGUGGAUGGAUAAUAGGUUGAUGGGUGGAUAGGUAGAUGAGUGAAUAGAUAGAUAUAGAUCAGUGGGAGGAUUGGAAAGUAGGUGAAUGAAUGGAUGGCAGAUAGAUGGAUCAAUUACAGAUGGAUGGAUGCAUGGAAUAGAUAGGUGGAUGGGUGGUGGCUAGAAGGUGCCUGAGUCUGCACAUCACUGCACUGAGAAGGCAAAUGAGUACAUUAUACUAUUACUCUUGCGGUCGCACUAGUGUGGAAUUCUCGGGUGUCAAGG

In the assay the target is TDP-43 (Homo sapiens, UniProt Q13148 1-414). Nature of the assay: RNA Bind-n-Seq with designed 260-mer pool; 25 mM Tris-HCl, 150 mM KCl, 3 mM MgCl2, BSA (printed 500 mg/mL), 20 units/mL SUPERase IN; pH not stated; 500 nM RNA pool, 1 h, 4 C; TDP-43 5, 50, 500 nM; high values mean tight binding. Conditions: protein: recombinant; tags: SBP (GST cleaved off with PreScission; pGEX-GST-SBP). Summed up: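 The incubation lasted 1 h at 4 °C and used 500 nM of an in vitro-transcribed 260-nt 3′ UTR oligo pool with recombinant SBP-tagged TDP-43 at 5, 50 or 500 nM immobilized on streptavidin beads. It took place in 25 mM Tris-HCl, 150 mM KCl, 3 mM MgCl2, BSA and SUPERase IN. Bound RNA was washed, eluted with biotin, converted to cDNA, PCR-amplified and sequenced to give R, each oligo's normalized abundance in the bound sample divided by that in input. Two independent protein batches provided the duplicates.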
Sequence of TDP-43 (Q13148 whole entry): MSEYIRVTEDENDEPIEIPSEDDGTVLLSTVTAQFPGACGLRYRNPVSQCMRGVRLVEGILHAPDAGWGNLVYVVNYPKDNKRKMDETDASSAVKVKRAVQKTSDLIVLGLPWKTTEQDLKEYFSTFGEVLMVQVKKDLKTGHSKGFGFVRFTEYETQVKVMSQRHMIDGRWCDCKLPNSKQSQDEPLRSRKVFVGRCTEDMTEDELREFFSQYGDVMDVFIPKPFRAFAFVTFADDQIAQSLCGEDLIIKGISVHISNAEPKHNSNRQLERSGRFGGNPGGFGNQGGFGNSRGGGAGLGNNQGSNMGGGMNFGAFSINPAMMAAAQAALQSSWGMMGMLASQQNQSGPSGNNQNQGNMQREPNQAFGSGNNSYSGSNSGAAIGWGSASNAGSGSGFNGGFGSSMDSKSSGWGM
On to B1, for which the binding signal is 7.49 R (bound/input frequency ratio).
Take B2: the binding signal was 6.13 R (bound/input frequency ratio).
As for B3, the binding signal was 6.51 R (bound/input frequency ratio).
The figure for B4 is 5.07 R (bound/input frequency ratio); for B5 it is 5.9 R (bound/input frequency ratio); for B6 it is 4.6 R (bound/input frequency ratio).
B7: the binding signal was 8.37 R (bound/input frequency ratio).
As for B8, the binding signal is 5.13 R (bound/input frequency ratio).
For the molecule B9, the binding signal was 7.11 R (bound/input frequency ratio).
The figure for B10 is 4.56 R (bound/input frequency ratio).
